# According to PubChem BioAssay (NCATS):
# “And” between values parts separate entries of the source, which are not always exact repeats. Identical values can stand only once. Results filed as inconclusive are left out. A call without a number means that no potency is given here. More than one record can exist for a structure, and the calls need not agree. The source made the active and inactive calls. Calls follow the shape of the dose curve; as a rule, active = well fitted inhibition curve with a large enough effect; inconclusive = small, poorly fitted or top-dose-only effect; inactive = no such curve, though single readings can be large or run the other way.
# Assay: Primary qHTS for inhibitors of nuclear receptor binding SET domain protein 2 (NSD2) in an RCH-ACV wild type WT cells (2C) (AID 1645877); also: nearly all actives have a fitted effect of over 70% in size
# Conditions: RCH-ACV (leukaemia line) NSD2 WT (2C) viability, CellTiter-Glo, 72 h; series mostly up to 44.9 µM
# Potency is read from the fitted curve at half-maximal effect.
Compound,Potency,"activity change, negative = cell killing"
CN(C)CCOC1=Cc2ccccc2Sc2ccc(Cl)cc21,16.8 µM (active),
C[C@H]1C[C@@H]2[C@H]([C@@H](O)C[C@@]3(C)[C@H]2CC[C@]3(O)C(=O)CO)[C@@]2(C)C=CC(=O)C=C12,26.6 nM (active) and 74.2 nM (active),
O=C(O)Cn1c(=O)n(Cc2ccc(Br)cc2F)c(=O)c2ccc(Cl)cc21,inactive,
c1ccc2c(c1)CCc1ccccc1N2,inactive,
Brc1ccc([C@H]2CN3CCSC3=N2)cc1,inactive,
CC(C)N(CCC(=O)c1ccc2ccccc2c1)Cc1ccccc1,5.25 µM (active) and 11.6 µM (active),
CC(C)(C)c1ccc(O)c(O)c1,2.17 µM (active),
CCCCC(CC)CNC(=O)CC(C)OC(=O)CCC(=O)O (configuration not stated),inactive,
Cc1cccc(N(C)C(=S)Oc2ccc3c(c2)CCC3)c1,inactive,
CN1CCCN=C1/C=C/c1cccs1,inactive,
CCCCC(=O)OCC(=O)[C@H]1[C@H](C)C[C@H]2[C@@H]3C[C@H](F)C4=CC(=O)C=C[C@]4(C)[C@@]3(F)[C@@H](O)C[C@@]21C,0.0033 µM (active),
CCOC(=O)c1cc(=O)c2c(OCC(COc3cccc4oc(C(=O)OCC)cc(=O)c34)OC(=O)[C@@H](N)CCCCN)cccc2o1,inactive,
O=C1NC(c2cccc([N+](=O)[O-])c2)=CCN1c1ccccc1O,inactive,
CCCCOCCOC(=O)c1cccnc1,inactive,
CCCCCCCCCCCCCCCC[n+]1ccccc1,0.335 µM (active),
CC[C@@]1(O)C(=O)OCc2c1cc1n(c2=O)Cc2c-1nc1ccccc1c2/C=N/OC(C)(C)C,inactive,
N[C@@H](Cn1ccc(=O)c(O)c1)C(=O)O,,-0.615% [at 4.96 µM] (inactive)
COc1ccccc1N1CCN(CCN2C(=O)CC3(CCCC3)CC2=O)CC1,inactive,
CCC(=O)O[C@]1(C(=O)COC)[C@@H](C)C[C@H]2[C@@H]3CCC4=CC(=O)C=C[C@]4(C)C3(F)[C@@H](O)C[C@@]21C (some centres not stated),0.0033 µM (active),
Cn1cnc2c(NCc3ccccc3)nc(NCCO)nc21,inactive,
CCOC(=O)C(=O)CCc1ccccc1,inactive,
O=[N+]([O-])c1ccc(-c2nc(-c3ccc(F)cc3)c(-c3ccncc3)[nH]2)cc1,inactive and 23.1 µM (active),
Cc1ccc(O)cc1,inactive,
CN1CC(=O)N2[C@H](c3ccc4c(c3)OCO4)c3[nH]c4ccccc4c3C[C@@H]2C1=O,inactive,
CCCCC/C=C\C/C=C\CCCCCCCC(=O)NC(C)c1ccccc1 (configuration not stated),16.8 µM (active),
O=C(O)/C=C(\CC(=O)O)C(=O)O,inactive,
CCC1=C[C@@H]2CN(C1)Cc1c([nH]c3ccccc13)[C@@](C(=O)OC)(c1cc3c(cc1OC)N(C)[C@H]1[C@@](O)(C(=O)OC)[C@H](OC(C)=O)[C@]4(CC)C=CCN5CC[C@]31[C@@H]54)C2,2.1 nM (active) and 162 nM (active),
